Source: PMC8384837, “Expanding the binding specificity for RNA recognition by a PUF domain”
Positions count from the first letter of the chain named.

Legend:
Experiment in all cases: yeast three-hybrid, YBZ-1, SC-Leu-His + 0.5 mM 3-AT, 4 days
Conditions in all cases: tags: N-Gal4 AD-HA kept; label: inside an RPR1-promoter hybrid RNA with tandem MS2 sites; ssRNA
PUM1 PUF domain R5-SIS = PUM1 PUF domain R5-SIS (Homo sapiens, UniProt Q14671 828-1176, C1007S;R1008I;Q1011S)
How it was run: (§1)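 The interaction score is the logarithmic change in variant frequency from input to selection. It uses log2, with a pseudocount of 1 for absent variants, and frequencies came from PCR-amplified, Illumina-sequenced repeat regions. The libraries were Pumilio-1 PUF domains randomized at the three base-contacting residues per repeat, co-expressed with matching RNA elements in strain YBZ-1 (LexA–MS2 coat fusion, HIS3 reporter). Plating lasted four days on SC-Leu (input) or SC-Leu-His + 0.5 mM 3-AT (selection).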

PUM1 PUF domain R6-NWP = target: T1, PUM1 PUF domain R6-NWP (Homo sapiens, UniProt Q14671 828-1176, Y1044W;Q1047P)
T1 sequence: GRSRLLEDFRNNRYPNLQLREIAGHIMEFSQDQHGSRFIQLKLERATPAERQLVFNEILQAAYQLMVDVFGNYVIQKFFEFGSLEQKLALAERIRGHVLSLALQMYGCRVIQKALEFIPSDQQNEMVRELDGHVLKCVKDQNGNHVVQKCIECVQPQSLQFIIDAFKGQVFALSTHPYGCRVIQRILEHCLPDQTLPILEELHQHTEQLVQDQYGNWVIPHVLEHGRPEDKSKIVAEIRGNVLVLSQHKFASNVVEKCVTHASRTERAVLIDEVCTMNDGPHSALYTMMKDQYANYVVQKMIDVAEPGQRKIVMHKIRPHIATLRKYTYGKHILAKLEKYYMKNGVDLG
How it was run: as §1

PUM1 PUF domain R8-RSR = PUM1 PUF domain R8-RSR (Homo sapiens, UniProt Q14671 828-1176, N1122R;Y1123S;Q1126R)
How it was run: as §1

PUM1 PUF domain R8-KRR = PUM1 PUF domain R8-KRR (Homo sapiens, UniProt Q14671 828-1176, N1122K;Y1123R;Q1126R)
How it was run: as §1

PUM1 PUF domain R1-NRR = PUM1 PUF domain R1-NRR (Homo sapiens, UniProt Q14671 828-1176, S863N;Q867R)
How it was run: as §1

PUM1 PUF domain R1-MVR = PUM1 PUF domain R1-MVR (Homo sapiens, UniProt Q14671 828-1176, S863M;R864V;Q867R)
How it was run: as §1

PUM1 PUF domain R4-NWP = PUM1 PUF domain R4-NWP (Homo sapiens, UniProt Q14671 828-1176, H972W;Q975P)
How it was run: as §1

PUM1 PUF domain R4-DYR = PUM1 PUF domain R4-DYR (Homo sapiens, UniProt Q14671 828-1176, N971D;H972Y;Q975R)
How it was run: as §1

PUM1 PUF domain R4-EYI = PUM1 PUF domain R4-EYI (Homo sapiens, UniProt Q14671 828-1176, N971E;H972Y;Q975I)
How it was run: as §1

PUM1 PUF domain R5-MRN = PUM1 PUF domain R5-MRN (Homo sapiens, UniProt Q14671 828-1176, C1007M;Q1011N)
How it was run: as §1

PUM1 PUF domain R6-SFS = target: T2, PUM1 PUF domain R6-SFS (Homo sapiens, UniProt Q14671 828-1176, N1043S;Y1044F;Q1047S)
T2 sequence: T1 sequence with N216S, W217F, P220S
How it was run: as §1

PUM1 PUF domain R3-YFG = PUM1 PUF domain R3-YFG (Homo sapiens, UniProt Q14671 828-1176, C935Y;R936F;Q939G)
How it was run: as §1

PUM1 PUF domain R5-DHV = PUM1 PUF domain R5-DHV (Homo sapiens, UniProt Q14671 828-1176, C1007D;R1008H;Q1011V)
How it was run: as §1

PUM1 PUF domain R6-IWR = target: T3, PUM1 PUF domain R6-IWR (Homo sapiens, UniProt Q14671 828-1176, N1043I;Y1044W;Q1047R)
T3 sequence: T1 sequence with N216I, P220R
How it was run: as §1

PUM1 PUF domain R5-RAC = PUM1 PUF domain R5-RAC (Homo sapiens, UniProt Q14671 828-1176, C1007R;R1008A;Q1011C)
How it was run: as §1

PUM1 PUF domain R5-HRL = PUM1 PUF domain R5-HRL (Homo sapiens, UniProt Q14671 828-1176, C1007H;Q1011L)
How it was run: as §1

PUM1 PUF domain R5-SPC = PUM1 PUF domain R5-SPC (Homo sapiens, UniProt Q14671 828-1176, C1007S;R1008P;Q1011C)
How it was run: as §1

Question: For “GGCUAGAACUAGUGGAUCCCCCGGCGCCCGGCGGCUCGAGCCCGGGUAAGUGUGAAUAGUCUGCAUGCCGCCGGGCGCCAUGCCUGCAGGUCGACUCUAGAAAACAUG”, which binding signal (PUM1 PUF domain R5-SIS) is on record?
Answer: 3.76 log2 enrichment (interaction score)

Question: Which binding signal (PUM1 PUF domain R6-NWP) does the source give for “GGCUAGAACUAGUGGAUCCCCCGGCGCCCGGCGGCUCGAGCCCGGGUAAGUGGAAAUAGUCUGCAUGCCGCCGGGCGCCAUGCCUGCAGGUCGACUCUAGAAAACAUG” here?
Answer: 2.26 log2 enrichment (interaction score)

Question: Which binding signal (PUM1 PUF domain R8-RSR) does the source give for “GGCUAGAACUAGUGGAUCCCCCGGCGCCCGGCGGCUCGAGCCCGGGUAAGCGUAAAUAGUCUGCAUGCCGCCGGGCGCCAUGCCUGCAGGUCGACUCUAGAAAACAUG” here?
Answer: 2.47 log2 enrichment (interaction score)

Question: And the binding signal (PUM1 PUF domain R8-KRR)?
Answer: 5.14 log2 enrichment (interaction score)

Question: Which binding signal (PUM1 PUF domain R1-NRR) does the source give for “GGCUAGAACUAGUGGAUCCCCCGGCGCCCGGCGGCUCGAGCCCGGGUAAGUGUAAAUUGUCUGCAUGCCGCCGGGCGCCAUGCCUGCAGGUCGACUCUAGAAAACAUG” here?
Answer: 2.34 log2 enrichment (interaction score)

Question: What about the binding signal (PUM1 PUF domain R1-MVR) of the same sequence?
Answer: 1.71 log2 enrichment (interaction score)

Question: “GGCUAGAACUAGUGGAUCCCCCGGCGCCCGGCGGCUCGAGCCCGGGUAAGUGUAUAUAGUCUGCAUGCCGCCGGGCGCCAUGCCUGCAGGUCGACUCUAGAAAACAUG” was tested. Which binding signal (PUM1 PUF domain R4-NWP) did it give?
Answer: 2.37 log2 enrichment (interaction score)

Question: What about the binding signal (PUM1 PUF domain R4-DYR) of the same sequence?
Answer: 6.18 log2 enrichment (interaction score)

Question: What about the binding signal (PUM1 PUF domain R4-EYI) of the same sequence?
Answer: 3.01 log2 enrichment (interaction score)

Question: For “GGCUAGAACUAGUGGAUCCCCCGGCGCCCGGCGGCUCGAGCCCGGGUAAGUGUAAAUAGUCUGCAUGCCGCCGGGCGCCAUGCCUGCAGGUCGACUCUAGAAAACAUG”, which binding signal (PUM1 PUF domain R5-MRN) is on record?
Answer: 3.24 log2 enrichment (interaction score)

Question: And the binding signal (PUM1 PUF domain R6-SFS)?
Answer: 4.67 log2 enrichment (interaction score)

Question: And the binding signal (PUM1 PUF domain R3-YFG)?
Answer: 4.07 log2 enrichment (interaction score)

Question: And the binding signal (PUM1 PUF domain R5-DHV)?
Answer: 3.41 log2 enrichment (interaction score)

Question: What about the binding signal (PUM1 PUF domain R8-KRR) of the same sequence?
Answer: 3.15 log2 enrichment (interaction score)

Question: And the binding signal (PUM1 PUF domain R6-NWP)?
Answer: 2.64 log2 enrichment (interaction score)

Question: And the binding signal (PUM1 PUF domain R6-IWR)?
Answer: 6.32 log2 enrichment (interaction score)

Question: And the binding signal (PUM1 PUF domain R5-RAC)?
Answer: 0.59 log2 enrichment (interaction score)

Question: And the binding signal (PUM1 PUF domain R4-DYR)?
Answer: 1.4 log2 enrichment (interaction score)

Question: For “GGCUAGAACUAGUGGAUCCCCCGGCGCCCGGCGGCUCGAGCCCGGGUAAGUGUUAAUAGUCUGCAUGCCGCCGGGCGCCAUGCCUGCAGGUCGACUCUAGAAAACAUG”, which binding signal (PUM1 PUF domain R5-DHV) is on record?
Answer: 4.07 log2 enrichment (interaction score)

Question: And the binding signal (PUM1 PUF domain R5-HRL)?
Answer: 4.98 log2 enrichment (interaction score)

Question: What about the binding signal (PUM1 PUF domain R5-SPC) of the same sequence?
Answer: 2.48 log2 enrichment (interaction score)
